# Screens (PubChem BioAssay)
# gsp antag: gsp mutant antagonism | Potency, µM (doses to about 76.9 µM), without a hit: top-dose activity change, negative = inhibition, actives largely listed as inhibitors | 340,000 compounds, 0.4% hits | gsp-mutant cells, cAMP HTRF, 30 min | AID 624288; calls by dose curve; cell line not stated here;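 also: intracellular cAMP measured with PDE inhibitor Ro 20-1724 present during compound exposure; potency is read from the fitted curve at half-maximal effect; % is scaled to controls: 0 for no effect and ±100 for the full control effect; nearly all actives have a fitted effect of over 65% in size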
#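 G418-selected cells were plated in DMEM/10% FBS for 16-24 h at 37C, then treated with compounds plus the PDE inhibitor […] (300 uM solution added) for 30 min at 37C. Intracellular cAMP was measured by HTRF after 30 min lysis at room temperature.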
# ClpP mod: qHTS Assay for Activators of ClpP; Potency, µM (top dose mostly 57.5 µM), for the others: at the highest dose activity change, negative = active; purified B. subtilis ClpP, FRET peptide cleavage, 20 min; AID 651965, 2013; 340,000 compounds, 1.9% hits; ATP-dependent Clp protease proteolytic subunit (Bacillus subtilis (strain 168)), P80244; active = well fitted falling curve with a large enough effect; inconclusive = small, poorly fitted or top-dose-only effect; inactive = no such curve, though single readings can be large or run the other way; also: potency is read from the fitted curve at half-maximal effect; the source files actives as falling curves though it sought activators and does not explain the sign; nearly all actives have a fitted effect of over 65% in size
# Target sequence (P80244 whole entry, looked up): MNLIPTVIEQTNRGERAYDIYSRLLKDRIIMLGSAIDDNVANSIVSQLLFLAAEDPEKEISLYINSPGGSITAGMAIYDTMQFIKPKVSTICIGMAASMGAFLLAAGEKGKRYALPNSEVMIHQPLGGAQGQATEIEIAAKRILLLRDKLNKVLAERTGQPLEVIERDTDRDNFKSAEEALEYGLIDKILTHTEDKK
#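 Buffer: 100 mM Tris/HCl pH8, 100 mM KCl, 0.05% low protease BSA, 2.5% glycerol, 0.01% Tween-20. ClpP 10 microg/mL final; 20 min RT; delta FRET normalized to ADEP and DMSO controls.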
# Akt phos inh: inhibitors of Akt phosphorylation; 360,000 compounds, 0.32% hits; activity change, % for hits at 50 µM; Neuro2A IGF-stimulated pAkt S473 HTRF, 20 min; stronger effect = lower value; in the data active = activity change below about -80%; inconclusive = mostly about -51% to -80%; also: % is scaled to controls: 0 for no effect and ±100 for the full control effect
#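 Neuro2A cells (4,500/well, DMEM with 0.5% FBS) were treated with compound at a single 50 µM final concentration, stimulated with 6 nM IGF for 20 min at 37 °C, and lysed. Phospho-Akt Ser473 was read by HTRF as 665/615 ratio ×10^4.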
# gsp agonist: activates gsp, the McCune-Albright syndrome mutation; gsp mutant cells, cAMP HTRF, 30 min; Potency, µM (doses to about 76.9 µM), for inactives: at the highest dose activation (cAMP increase), hits mostly activators; 340,000 compounds, 0.13% hits; AID 624287; active = well fitted activation curve with a large enough effect; inconclusive = small, poorly fitted or top-dose-only effect, or another doubt; inactive = no such curve, though single readings can be large or run the other way; cell line not stated here;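 also: phosphodiesterase inhibitor Ro 20-1724 added with compounds to block cAMP breakdown; potency is read from the fitted curve at half-maximal effect; nearly all actives have a fitted effect of over 60% in size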
#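 Cells in DMEM/10% FBS with G418 were pretreated with compounds in DMSO plus […] (300 uM stock) for 30 min at 37C. cAMP was measured by HTRF (cAMP-d2 plus anti-cAMP antibody-K) after 30 min at room temperature.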
# RXFP1 antagonist: antagonists of human relaxin receptor RXFP1 | Q9HBX9 | HEK293-RXFP1, relaxin-stimulated cAMP HTRF, 30 min; stronger effect = lower value | activity change, negative = inhibition, % at 57.5 µM | 350,000 compounds, 0.59% hits;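 active = activity change of -60% or lower, but not beyond a set lower limit; inconclusive = change between -60% and -40%, or beyond the set limit; inactive = change above -40%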; also: % is scaled to controls: 0 for no effect and ±100 for the full control effect
# RXFP1 agonist: agonists of human relaxin receptor RXFP1; Q9HBX9; HEK293T-RXFP1 cAMP TR-FRET, 30 min; response scale: percent of porcine relaxin response, buffer zero; Potency, µM (top dose mostly 57.5 µM), for the others: top-dose activation, hits mostly activators; 370,000 compounds, 0.3% hits; AID 2676; active = well fitted activation curve with a large enough effect; inconclusive = small, poorly fitted or top-dose-only effect; also: potency is read from the fitted curve at half-maximal effect; % is scaled to controls: 0 for no effect and ±100 for the full control effect; nearly all actives have a fitted effect of over 60% in size
#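 HEK293T cells stably expressing RXFP1 were pretreated with the PDE4 inhibitor Ro 20174, exposed to compounds for 30 min at 37C, lysed, and cAMP was read by TR-FRET. Data normalized to buffer (basal) and 29 nM porcine relaxin (100%).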
# * = called active by the depositor; i = inactive; ? = inconclusive; · = no result given; ! = not confirmed by another sample; [ ] = dose if it differs, or a comment. Compounds with a hit are over-represented: about 2.7% of the library has one in this group of screens.
SMILES,gsp antag,ClpP mod,Akt phos inh,gsp agonist,RXFP1 antagonist,RXFP1 agonist
O=C(c1cccc(NS(=O)(=O)c2ccccc2)c1)N1CCCC1,1%,-2%,i,-32%,0,2%
CCN(CC)C(=O)CSc1nc2ccsc2c(=O)n1CCCC(=O)NCCc1ccc(S(N)(=O)=O)cc1,-2%,-1%,i,?,7,12%
CCCCCC1CCNCC1,·,-21%,·,·,·,·
CSCC[C@H](NC(=O)C1CCC(CNC(=O)[C@@H]2CCCN2C(=O)OC(C)(C)C)CC1)C(=O)O (stereo not given in full),1%,-3%,i,?,9,1%
O=C(CSc1nnc(CNC(=O)c2ccco2)o1)Nc1ccc(OC(F)(F)F)cc1,1%,0%,·,-1%,-110*,2%
Cc1cccc(C)c1NS(=O)(=O)c1ccc(NC(=O)c2ccc(Cl)c([N+](=O)[O-])c2)cc1,25µM*,-1%,i,?,-17,2%
CCc1cccc2c(C(=O)COC(=O)[C@@H]3CC(O)CN3S(=O)(=O)c3ccccc3[N+](=O)[O-])c[nH]c12 (stereo not given in full),-13%,·,i,9%,-80*,·
COc1ccc(Br)cc1-c1nc(CCl)cs1,6%,-1%,i,?,6,18µM*
COc1ccc(OC)c(NC(=O)c2cnc(Nc3ccccc3OC)c3ccccc23)c1,5%,35µM*,i,5%[15.4 µM],0,1%
Cc1cccc(OCC(=O)NNc2c3ccccc3nc3ccccc23)c1,22µM*,9%,i,-5%,?,0%
O=C(O)c1ccccc1C(=O)OCCCc1ccncc1,7%,0%,i,-18%,·,1%
Cc1cccc(N2CCN(C(=O)c3nn(C)c4c3CSc3ccccc3-4)CC2C)c1 (stereo not given),·,1%,·,·,-37,-4%
COC(=O)C1=CN(c2ccc(C)cc2)C(N)=C(C#N)C1c1ccc(OC)cc1 (stereo not given),·,-12%,i,·,·,·
O=C(CSc1nc2nc(-c3cccs3)cc(C(F)(F)F)c2c(=O)[nH]1)Nc1ccc(F)c(F)c1,-24%,·,i,8%[15.4 µM],-37,23%
O=C(CN1CCN(S(=O)(=O)c2ccc(Br)cc2)CC1)c1ccc(O)c(O)c1,1%,-5%,·,4%,9,0%
COc1ccc(C(=O)CCC(=O)Nc2ccc(C)c(Cl)c2)cc1,·,2%,·,·,-15,-2%
Cc1cc(C)c2c(=N)c3ccccc3n(CCCCCCCCn3c4ccccc4c(=N)c4c(C)cc(C)nc43)c2n1,6%,32µM*,i,22%,-5,·
Cc1cccc(-n2c(Cc3ccccc3)nnc2SCC(=O)N2CCOCC2)c1,-2%,-4%,i,-30%,3,-1%
Cc1ccnc2c([N+](=O)[O-])cccc12,·,0%,·,·,·,·
Cc1cc(F)ccc1S(=O)(=O)Nc1ccc2oc3c(c2c1)CC(C)CC3 (stereo not given),·,-6%,·,·,?,-4%
COc1cc(/C=C(\C#N)c2nc3ccc(C)cc3[nH]2)c([N+](=O)[O-])cc1OC,25%,-1%,i,-12%,15,2%
COc1ccccc1CNC(=O)CS(=O)Cc1nc(-c2ccc(OC)c(OC)c2)oc1C (stereo not given),-19%,32µM*!,·,3%,2,2%
CCOc1ccc(CNC(=O)c2cccc(NC(=O)N3CCSc4ncccc43)c2)cc1,·,-14%,·,·,-15,4%
Cc1cc(C=O)c(C)n1-c1ccc(NC2CCCC2)c([N+](=O)[O-])c1,-12%,·,i,1%[15.4 µM],-65*,0%
CC(C)OC(=O)CNc1n[nH]c(=S)[nH]c1=O,·,·,i,36%[15.4 µM],-39,5µM*
SMILES,gsp antag,ClpP mod,Akt phos inh,gsp agonist,RXFP1 antagonist,RXFP1 agonist
NC(=O)CSC1=Nc2ccccc2C2=NC(c3ccccc3)C(=O)N12 (stereo not given),-11%,·,i,20%[15.4 µM],-18,4%
Cc1cc(NS(=O)(=O)c2ccc(NC(=S)NC(=O)/C=C/c3ccccc3)cc2)no1,?,·,i,7%,-7,2%
Cc1ccc(NC(=O)COC(=O)C2CCC(=O)N2)c(S(=O)(=O)N2CCOCC2)c1 (stereo not given),7%,-3%,-114%*,8%,3,-2%
O=C(CSc1nc(-c2ccccc2)c(-c2ccccc2)[nH]1)NCCN1C(=O)CSC1=O,16%,32µM*,i,-15%,-20,4%
O=C(C[n+]1cccc2cc(Cl)ccc21)c1cccc([N+](=O)[O-])c1,·,-6%,·,·,·,·
COc1ccc(C2=CC(c3ccc(C)cc3)n3nnnc3N2)cc1 (stereo not given),?,25µM*,i,26%,-4,-1%
Cc1cccc(N2CCN(S(=O)(=O)c3ccc4c(c3)NC(=O)CO4)CC2)c1C,15%,3%,i,?,1,1%
S=c1[nH]nc(-c2cccs2)n1/N=C/c1cn(-c2ccccc2)nc1-c1cccs1,?,·,i,-3%[15.4 µM],-83*,2%
COc1cc(C(=O)Nc2ccc(-c3nnc(-c4ccco4)o3)cc2)cc(OC)c1OC,-7%,14%,-102%*,-3%,-8,0%
COc1ccc(C(c2nnnn2CS(=O)(=O)c2ccc(C)cc2)N2CCN(c3ncccn3)CC2)cc1 (stereo not given),-13%,32µM*,i,-41%,-1,1%
CCN(CC)c1nc(N)c2c(N)n(-c3ccccc3C)c(=S)c(C#N)c2c1C#N,?,3%,i,-31%,-5,0%
COCCN1CCN(c2cc(-c3ccccc3)nc3cc(-c4cccc(F)c4)nn23)CC1,-8%,25µM*,i,-44%,-3,2%
Cc1c(CCO)sc[n+]1CCc1ccccc1,·,-1%,·,·,·,·
COCCn1c(=NC(=O)c2sc3ccccc3c2Cl)sc2cc(S(N)(=O)=O)ccc21,-14%,22µM*,i,10%[15.4 µM],-18,15%
Cc1cn2c(nc(=O)c3cccnc32)s1,11%,16µM*,i,?,·,11%
CS(=O)(=O)Nc1ccccc1C(=O)NCc1ccco1,-5%,28µM*,i,-30%,-3,1%
CCn1c(=O)c(CCC(=O)N2CCN(c3ccccn3)CC2)c(C)c2c(C)nn(-c3cccc(C)c3)c21,6%,-24%,·,5%,-103*,1%
COc1ccc(NC(=O)CCCc2nc3ccccc3c(=O)[nH]2)cc1Cl,0%,·,i,13%,-2,·
Nc1c(C(=O)Nc2ccc(S(=O)(=O)N3CCCC3)cc2)sc2nc3cc4c(cc3cc12)CCC4,19%,25µM*,i,15%[15.4 µM],-5,4%
O=C(N/N=C/c1cccnc1)c1cc2c(ccc3ccccc32)o1,-6%,-7%,i,-1%,19,0%
CCN(CC)c1ccc(NC(=O)CSc2nnc(C)c(=O)[nH]2)cc1,·,2%,·,·,·,-3%
